Pf growth 48h = inhibits P. falciparum growth in the first generation, 48 h; hit rate 5.9% among 310,000; AID 504832; P. falciparum luciferase growth in erythrocytes, 48 h; Potency, µM (top dose mostly 28.7 µM), for inactives: at the highest dose activity change, negative = inhibition, hits mostly inhibitors; note: potency is the fitted concentration of half-maximal effect
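Read-out is firefly luciferase luminescence from an integrated reporter in P. falciparum, so falling signal marks reduced parasite growth. Infected erythrocytes were at 2% hematocrit and 0.1% parasitemia (final) in Albumax-supplemented RPMI 1640.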
HCV inhibitor = blocks hepatitis C virus. Huh7.5.1 HCVcc-Cre infection, luciferase reporter, 44 h. Potency, µM (titrated, usually from 41.8 µM), without a hit: top-dose activity change, negative = inhibition, most hits filed as inhibitors. hit rate 3.4% among 340,000. AID 651820; note: potency is the fitted concentration of half-maximal effect
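Reporter virus HCVcc-Cre (~0.5 moi) infects cells exposed to compound; seeding density 1,000 cells/well with 4 h settling beforehand. Luminescence, 15 sec read, taken 44 h post-infection following a 15 min RT substrate incubation.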
HCMV antiviral = blocks human cytomegalovirus replication. hit rate 4.5% among 410,000. HFF cells, HCMV-luciferase reporter, 72 h; hits give low values. AID 1259415. activity change, negative = inhibition, % at 57.5 µM; in the data active = activity change below about -60%; inconclusive = no clear call, values can overlap the other calls; inactive = above about -39%
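Human foreskin fibroblasts infected with luciferase-reporter HCMV at MOI 1 PFU/cell, compounds at two doses. Luciferase measured 72 h post infection; normalized to buffer-only basal and Salinomycin (10uM) controls.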
Pf growth 96h = P. falciparum growth inhibition at 96 hours | P. falciparum luciferase reporter growth, 96 h | Potency, µM (titrated, usually from 28.7 µM), without a hit: at the top dose activity change, negative = inhibition, hits mostly inhibitors | hit rate 6.9% among 320,000 | AID 504834; note: potency is the fitted concentration of half-maximal effect
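Compounds incubated with erythrocytes infected by luciferase-expressing P. falciparum (2% hematocrit, 0.05% parasitemia final) for 96 hours, 37 C in 5% CO2. Growth inhibition scored as decreased luciferase luminescence.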
The depositor's hits bear a star; ? = inconclusive; . = not tested or not shown; [ ] = remark or other dose. In the library only some 13% were active in any assay of this set; here they are far more common. Unless noted, calls come from the whole dose curve; as a rule, active = well fitted inhibition curve with a large enough effect; inconclusive = small, poorly fitted or top-dose-only effect, or another doubt; inactive = no such curve, though single readings can be large or run the other way. % is set by controls: 0 for no effect and ±100 for the full control effect.

SMILES | Pf growth 48h | HCV inhibitor | HCMV antiviral | Pf growth 96h
COc1cccc(OC)c1OCCCCN1CCC(Cc2ccccc2)CC1 | ? | 11µM* | -3 | 132%
O=C(NC1CCCCC1)N1CCN(c2nc(-c3ccccc3)cs2)CC1 | 31% | 10µM* | ? | ?
CCOC(=O)c1ccc(N=c2scc(C)n2CC)cc1 | 197% | 14% | -37 | 293%
CC(C)CCNC(=O)C(c1ccncc1)N(CC1CCCO1)C(=O)Cn1nnc(-c2ccc(F)cc2)n1 (configuration not stated) | ? | -8% | 3 | -10%
CCOc1ccc(CCNC(=O)c2nnc(Cc3cc(OC)c(OC)c(OC)c3)o2)cc1OCC | . | . | 17 | .
O=C(Nc1cccc(F)c1)c1ccc(-c2ccccc2C(F)(F)F)o1 | ? | 2%[8.37 µM] | 39 | 15µM*
COCc1ccc(C(=O)Nc2cccc(S(=O)(=O)N(C)c3ccccc3)c2)cc1 | . | 22µM* | -96* | .
CCc1ccc(/C=C/C(=O)c2c(C)cc(C)[nH]c2=O)cc1 | 9.3µM* | ? | -95* | -20%
CCOC(=O)N1CCN(C(=O)c2cc(S(=O)(=O)N3CCc4ccccc43)ccc2OC)CC1 | ? | ? | -14 | ?
O=C1/C(=C/c2ccccc2Cl)SC(=S)N1CCC(=O)N1CCCCC1CCO (configuration not stated) | ? | 18% | -81* | ?
O=S(=O)(c1ccc(S(=O)(=O)N2CCC3(CC2)OCCO3)cc1)N1CCCC1 | ? | 6% | 0 | 21%
Cc1cc(C)[n+](C2C3CC4CC(C3)CC2C4)o1 (configuration not stated) | ? | 3% | ? | 1.9µM*
CCOc1ccc(C(=O)c2cn(CC(=O)Nc3cc(OC)cc(OC)c3)c3ccc(F)cc3c2=O)cc1 | . | . | 12 | .
CCCN(Cc1ccc(N(C)C)cc1)CC1CC1 | . | 7% | 7 | 2.1µM*
CC(C)(C)n1nnnc1C(c1cccs1)N1CCN(C(=O)c2ccco2)CC1 (configuration not stated) | -1% | 3% | 4 | 2%
CC(=O)Nc1ccc2c(c1)C(=O)c1ccccc1C2=O | 284% | 10µM* | 34 | .
Cc1ccc(CNC(=O)c2ccc3c(c2)c(C)c(C)n3Cc2ccc(Cl)cc2)o1 | . | . | 0 | .
COc1ccc(NC(=O)c2sc3cc(C(F)(F)F)cnc3c2-c2cccs2)cc1 | . | -2% | 19 | 12µM*
COc1cc(NC(=O)c2ccc(C)c(Cl)c2)ccc1NC(=O)c1cc2ccccc2o1 | . | . | 11 | .
O=C(N/N=C/c1cc([N+](=O)[O-])ccc1O)c1cccc2cc[nH]c12 | ? | ? | -80* | 3.7µM*
CCOC(=O)C1CCN(C(=O)Cn2c(-c3cccs3)cc3cc(Cl)ccc32)CC1 | . | . | 10 | .
CCC12CN3CC(C)(CN(C1)C3c1c(C)[nH]c3ccccc13)C2=O (configuration not stated) | . | . | 7 | .
COC(=O)/C(=C1/Oc2ccc(C(C)(C)C)cc2S1)C(F)(F)F | 57% | 6% | ? | ?
Cn1c(=O)c2c(ncn2CC(=O)OCC(=O)NCc2ccc(F)cc2)n(C)c1=O | . | . | -65* | .
COc1ccc(OCC(=O)N2CCN(c3nnc(-c4ccc(C)cc4)c4ccccc34)CC2)cc1 | ? | 8.9µM* | -29 | ?
SMILES | Pf growth 48h | HCV inhibitor | HCMV antiviral | Pf growth 96h
Cc1cccc(C)c1NC(=O)C1(C)CN(S(C)(=O)=O)CC(=O)N1CCc1ccc(O)cc1 (configuration not stated) | . | . | 2 | .
CCOC(=O)CSc1nc(-c2ccccn2)ncc1OC | 0% | ? | -9 | ?
O=C(NC1CCc2ccccc21)C1CCN(S(=O)(=O)c2ccc(Cl)cc2)CC1 (configuration not stated) | -9% | 3% | -27 | ?
CNC(=O)c1nnsc1S(=O)c1ccc(Cl)cc1 (configuration not stated) | 15µM* | ? | -8 | ?
Cc1ccc(C)c(CN2C(=O)c3ccccc3S(=O)(=O)c3ccc(C(=O)Nc4ccccc4C(F)(F)F)cc32)c1 | . | . | -1 | .
O=C(c1ccc2c3c(cccc13)CC2)C1CCCN(C(=O)c2cc[n+]([O-])cc2)C1 (configuration not stated) | -6% | 3% | -39 | 2.9µM*
Cc1ccc(C(=O)N2CCCC2)cc1S(=O)(=O)Nc1ccccc1 | -3% | -14% | 24 | ?
Cc1ccc2c(=O)c(C(=O)c3ccc(F)cc3)cn(CC(=O)NCCc3ccccc3)c2n1 | . | . | 16 | .
Cc1ccc(N=Nc2ccc(O)cc2)c(Br)c1 | 179% | -11% | 47 | 336%

High-throughput results as filed in PubChem BioAssay.
